Test results taken from PubChem BioAssay (EPA / NIEHS).
Records with an inconclusive call do not appear. Where a structure was tested more than once in an assay, its records may differ in their call. Activity calls are given as the source filed them. The calls were made as follows, unless noted: active = hit-call score of the fitted dose curve at least 0.9, where 1 is the maximum; inactive = score below 0.9.

What was measured:
[1] = ATG_NFI_CIS: Attagene CIS-FACTORIAL HepG2 Assay for human Nuclear Factor I (NFI) (AID 2282989); details: HepG2 cis-regulatory reporter, NFI response element transcription; actives raise or lower the signal
Procedure, shortened: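 Cells: human liver HepG2, transiently transfected with promoter-regulated reporter transcription units. Exposure 24 h. Detection: fluorescent RT-PCR products separated by capillary electrophoresis, normalised to DMSO negative control.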

[2] = ATG_NF_kB_CIS: Attagene CIS-FACTORIAL HepG2 Assay for human Nuclear Factor Kappa B (NF-kB) (AID 2282991); details: HepG2 Attagene cis-factorial NF-kB reporter mRNA; actives raise or lower the signal
Procedure, shortened: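 Measures mRNA induction of an NF-kB-responsive cis-element reporter in HepG2 cells transfected with multiple reporter units, sampled 24 h post-dosing; quantified by fluorescence after RT-PCR and capillary electrophoresis, fitted for activation or inhibition against DMSO.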

[3] = ATG_NRF2_ARE_CIS: Attagene CIS-FACTORIAL HepG2 Assay for human Nuclear Factor Erythroid 2 Related Factor 2 (NFR2) response to Antioxidant Response Elements (ARE) (AID 2282992); details: HepG2 Attagene ARE/NRF2 reporter, transcription factor activity; actives raise or lower the signal
Procedure, shortened: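 Using transiently transfected HepG2 cells exposed for 24 h, reporter mRNA levels were determined by RT-PCR with fluorescent primer extension and capillary electrophoresis, analysed for gain or loss of signal against DMSO.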

[4] = ATG_Oct_MLP_CIS: Attagene CIS-FACTORIAL HepG2 Assay for human Octamer-Binding Transcription Factor (Oct) (AID 2282993); details: HepG2 Attagene cis-factorial Oct reporter, mRNA; actives raise or lower the signal
Procedure, shortened: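 HepG2, transient MRTU transfection, cis promoter elements; 24 h dosing; RT-PCR/CE fluorescence read-out of reporter mRNA; fit both directions vs DMSO.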

[5] = BSK_3C_TissueFactor: BioMAP Diversity Plus: 3C Assay for Tissue Factor Biomarker Activity (AID 2282997); details: BioMAP 3C HUVEC, tissue factor biomarker readout; actives raise or lower the signal
Procedure, shortened: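 After a 24 h chemical exposure of primary human umbilical vein endothelial cells, Tissue Factor levels were quantified by ELISA.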

[6] = BSK_3C_uPAR: BioMAP Diversity Plus: 3C Assay for Urokinase-type plasminogen activator receptor (uPAR) Biomarker Activity (AID 2282998); details: BioMAP 3C HUVEC, uPAR biomarker ELISA; actives raise or lower the signal
Procedure, shortened: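 A multiplexed primary-cell system built on human umbilical vein endothelium was used, with chemical present for 24 h before reading. Cell-surface uPAR was detected by ELISA; signal change in either direction counted against DMSO.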

[7] = BSK_3C_VCAM1: BioMAP Diversity Plus: 3C Assay for Vascular cell adhesion molecule 1 (VCAM1) Biomarker Activity (AID 2282999); details: BioMAP 3C HUVEC, VCAM1 ELISA, cytokine-stimulated; actives raise or lower the signal
Procedure, shortened: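 HUVEC primary cells, 24 h compound exposure; VCAM-1 by ELISA; gain/loss of signal fitted bidirectionally vs DMSO baseline.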

[8] = BSK_4H_Eotaxin3: BioMAP Diversity Plus: 4H Assay for Eotaxin 3 Biomarker Activity (AID 2283000); details: primary human endothelial cells (HUVEC); actives raise or lower the signal
Procedure, shortened: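 Chemicals were added to human umbilical vein endothelium cultures, and Eotaxin-3 was quantified by ELISA at 24 h. Values were derived by bidirectional fitting with DMSO serving as negative control and activity baseline.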

[9] = target: human Peroxisome Proliferator-activated Receptor delta (PPARd), PPARD (gene 5467) (UniProt Q03181); experiment: ATG_PPARd_TRANS: Attagene TRANS-FACTORIAL HepG2 Assay for human Peroxisome Proliferator-activated Receptor delta (PPARd) (AID 2283002; active = hit-call score of the fitted dose curve at least 0.9, where 1 is the maximum)
Sequence of human Peroxisome Proliferator-activated Receptor delta (PPARd), PPARD (gene 5467) (Q03181 whole entry, looked up, the tested form may be a part): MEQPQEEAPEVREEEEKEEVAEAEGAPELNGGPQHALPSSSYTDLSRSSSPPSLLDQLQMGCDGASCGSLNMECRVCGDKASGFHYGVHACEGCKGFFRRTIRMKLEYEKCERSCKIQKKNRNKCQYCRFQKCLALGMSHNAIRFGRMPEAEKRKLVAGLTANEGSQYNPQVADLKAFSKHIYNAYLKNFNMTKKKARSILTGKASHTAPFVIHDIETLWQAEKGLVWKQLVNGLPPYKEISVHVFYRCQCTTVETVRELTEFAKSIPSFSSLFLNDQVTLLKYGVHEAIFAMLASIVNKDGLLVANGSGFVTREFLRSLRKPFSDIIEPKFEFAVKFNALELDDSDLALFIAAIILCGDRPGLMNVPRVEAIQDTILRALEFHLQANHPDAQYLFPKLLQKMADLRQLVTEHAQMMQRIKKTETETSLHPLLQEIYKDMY
Procedure, shortened: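 HepG2 cells transiently transfected with GAL4-UAS multiplexed reporter units driven by exogenous chimeric NR-GAL4 proteins; 24 h compound exposure. Reporter mRNA measured by RT-PCR, 6-FAM primer extension, HpaI digestion and capillary electrophoresis; gain of signal fitted relative to DMSO.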

[10] = read-out: Intercellular Adhesion Molecule 1 (ICAM1), ICAM1 (gene 3383); experiment: BSK_3C_ICAM1: BioMAP Diversity Plus: 3C Assay for Intercellular Adhesion Molecule 1 (ICAM1) Biomarker Activity (AID 2283003); details: primary human endothelial cells (HUVEC); actives raise or lower the signal
Procedure, shortened: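 ELISA readout of ICAM1 in human umbilical vein endothelial cells in the 3C system, taken 24 h post-dose. Gain or loss of signal versus DMSO was fitted in both directions, with SRB total-protein staining run in parallel.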

[11] = BSK_3C_Proliferation: Cell Proliferation Assessment in the BioMAP Diversity Plus: 3C Assay (AID 2283006); details: primary human endothelial cells (HUVEC);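 as to AC50: potency may reflect either rise or fall in cell number versus DMSO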
Procedure, shortened: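 Proliferation as total protein: sulforhodamine B (0.1%) stain of TCA-fixed subconfluent human umbilical vein endothelial cells, absorbance 560 nm, 48 h after dosing. Activity fitted in both directions against DMSO baseline.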

[12] = target: human Peroxisome Proliferator-activated Receptor alpha (PPARa), PPARA (gene 5465) (UniProt Q07869); experiment: ATG_PPARa_TRANS: Attagene TRANS-FACTORIAL HepG2 Assay for human Peroxisome Proliferator-activated Receptor alpha (PPARa) (AID 2283001; active = hit-call score of the fitted dose curve at least 0.9, where 1 is the maximum)
Sequence of human Peroxisome Proliferator-activated Receptor alpha (PPARa), PPARA (gene 5465) (Q07869 whole entry, looked up): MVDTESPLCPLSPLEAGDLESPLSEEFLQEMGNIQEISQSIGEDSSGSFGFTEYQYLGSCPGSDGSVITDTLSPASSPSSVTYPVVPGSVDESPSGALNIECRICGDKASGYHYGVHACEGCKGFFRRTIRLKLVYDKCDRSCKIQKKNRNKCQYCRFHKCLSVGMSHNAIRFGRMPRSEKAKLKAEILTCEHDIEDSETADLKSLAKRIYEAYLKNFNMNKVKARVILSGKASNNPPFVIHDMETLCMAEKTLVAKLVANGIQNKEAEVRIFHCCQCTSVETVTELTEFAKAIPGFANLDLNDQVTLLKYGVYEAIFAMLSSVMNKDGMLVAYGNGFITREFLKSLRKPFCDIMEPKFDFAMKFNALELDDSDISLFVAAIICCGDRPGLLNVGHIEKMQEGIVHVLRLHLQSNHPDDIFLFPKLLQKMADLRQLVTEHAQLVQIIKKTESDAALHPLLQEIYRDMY
Procedure, shortened: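 HepG2, transient MRTU transfection, 24 h treatment. RT-PCR → FAM labelling → capillary electrophoresis. Fit vs DMSO, positive direction.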

[13] = target: Nuclear receptor subfamily 1 group I member 2 (Homo sapiens) (UniProt O75469); experiment: ATG_PXR_TRANS: Attagene TRANS-FACTORIAL HepG2 Assay for human Pregnane X Receptor (PXR) (AID 2283008; active = hit-call score of the fitted dose curve at least 0.9, where 1 is the maximum)
Sequence of Nuclear receptor subfamily 1 group I member 2 (Homo sapiens) (O75469 whole entry, looked up, the tested form may be a part): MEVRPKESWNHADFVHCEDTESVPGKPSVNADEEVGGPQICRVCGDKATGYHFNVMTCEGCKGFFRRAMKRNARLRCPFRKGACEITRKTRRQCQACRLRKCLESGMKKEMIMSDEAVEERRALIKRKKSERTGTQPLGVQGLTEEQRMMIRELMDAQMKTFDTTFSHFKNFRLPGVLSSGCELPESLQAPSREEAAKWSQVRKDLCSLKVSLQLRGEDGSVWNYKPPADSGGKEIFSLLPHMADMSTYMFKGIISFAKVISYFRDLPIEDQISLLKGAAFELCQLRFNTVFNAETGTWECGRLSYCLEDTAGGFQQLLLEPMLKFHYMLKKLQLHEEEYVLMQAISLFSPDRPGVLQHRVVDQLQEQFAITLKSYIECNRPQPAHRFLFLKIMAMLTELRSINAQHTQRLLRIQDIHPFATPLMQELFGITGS
Procedure, shortened: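 Multiplexed TRANS reporter panel in HepG2; this component tracks PXR-Gal4-driven reporter mRNA after 24 h dosing, measured by RT-PCR with capillary electrophoresis fluorescence, fitted against DMSO.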

[14] = target: Cellular tumor antigen p53 (Homo sapiens) (UniProt P04637); experiment: ATG_p53_CIS: Attagene CIS-FACTORIAL HepG2 Assay for human p53 Transcription Factor (AID 2282994); details: HepG2 p53 cis-element reporter, Attagene mRNA; actives raise or lower the signal
Sequence of Cellular tumor antigen p53 (Homo sapiens) (P04637 whole entry, looked up, the tested form may be a part): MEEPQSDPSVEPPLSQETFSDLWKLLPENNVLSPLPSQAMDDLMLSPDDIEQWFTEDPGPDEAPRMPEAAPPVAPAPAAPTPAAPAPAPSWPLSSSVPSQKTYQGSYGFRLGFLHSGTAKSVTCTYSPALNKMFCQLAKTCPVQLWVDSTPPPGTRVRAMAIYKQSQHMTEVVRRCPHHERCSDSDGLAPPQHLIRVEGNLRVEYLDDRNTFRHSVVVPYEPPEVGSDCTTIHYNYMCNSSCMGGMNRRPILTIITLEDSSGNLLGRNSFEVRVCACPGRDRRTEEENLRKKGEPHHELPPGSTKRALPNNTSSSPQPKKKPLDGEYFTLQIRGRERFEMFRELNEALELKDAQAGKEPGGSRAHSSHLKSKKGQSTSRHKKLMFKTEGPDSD
Procedure, shortened: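 In HepG2 cells, reporter transcription units under cis-regulatory promoters were transiently introduced. Following 24 h treatment, RNA was processed to labelled, digested cDNA fragments read by capillary electrophoresis; fitting was bidirectional versus DMSO.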

[15] = target: human Retinoic Acid Receptor beta (RARb), RARB (gene 5915) (UniProt P10826); experiment: ATG_RARb_TRANS: Attagene TRANS-FACTORIAL HepG2 Assay for human Retinoic Acid Receptor beta (AID 2283004; active = hit-call score of the fitted dose curve at least 0.9, where 1 is the maximum)
Sequence of human Retinoic Acid Receptor beta (RARb), RARB (gene 5915) (P10826 whole entry, looked up): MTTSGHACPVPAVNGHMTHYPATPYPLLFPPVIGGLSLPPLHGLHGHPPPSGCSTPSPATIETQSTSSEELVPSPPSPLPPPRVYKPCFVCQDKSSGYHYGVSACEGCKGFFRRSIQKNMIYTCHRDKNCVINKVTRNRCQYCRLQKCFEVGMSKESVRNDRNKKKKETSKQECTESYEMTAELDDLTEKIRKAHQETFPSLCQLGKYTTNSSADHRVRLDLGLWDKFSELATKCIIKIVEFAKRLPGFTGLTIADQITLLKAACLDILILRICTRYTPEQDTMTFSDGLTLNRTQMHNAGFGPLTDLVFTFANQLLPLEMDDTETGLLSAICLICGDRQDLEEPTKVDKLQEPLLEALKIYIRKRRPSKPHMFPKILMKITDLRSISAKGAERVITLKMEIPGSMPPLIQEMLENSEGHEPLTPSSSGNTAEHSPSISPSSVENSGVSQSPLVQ
Procedure, shortened: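 Transient transfection of HepG2 with multiple reporter units → chemical dosing, 24 h → total RNA isolation → RT with oligo(dT) → reporter-specific PCR, 6-FAM primer extension, HpaI digest → capillary electrophoresis. Positive direction vs DMSO control.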

[16] = target: human Retinoic Acid Receptor gamma (RARg), RARG (gene 5916) (UniProt P13631); experiment: ATG_RARg_TRANS: Attagene TRANS-FACTORIAL HepG2 Assay for human Retinoic Acid Receptor gamma (RARg) (AID 2283009; active = hit-call score of the fitted dose curve at least 0.9, where 1 is the maximum)
Sequence of human Retinoic Acid Receptor gamma (RARg), RARG (gene 5916) (P13631 whole entry, looked up, the tested form may be a part): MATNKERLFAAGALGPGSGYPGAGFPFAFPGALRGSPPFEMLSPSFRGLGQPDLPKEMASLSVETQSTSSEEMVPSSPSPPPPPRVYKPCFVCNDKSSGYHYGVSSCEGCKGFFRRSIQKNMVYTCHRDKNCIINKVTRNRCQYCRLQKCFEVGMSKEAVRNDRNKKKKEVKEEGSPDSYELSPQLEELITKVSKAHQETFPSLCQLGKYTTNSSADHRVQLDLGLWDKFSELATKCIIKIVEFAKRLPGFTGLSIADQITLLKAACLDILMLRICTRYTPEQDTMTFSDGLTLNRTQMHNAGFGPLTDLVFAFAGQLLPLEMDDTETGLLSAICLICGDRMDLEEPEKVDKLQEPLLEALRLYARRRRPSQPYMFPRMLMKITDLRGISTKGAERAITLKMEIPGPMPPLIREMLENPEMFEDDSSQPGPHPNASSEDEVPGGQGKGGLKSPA
Procedure, shortened: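 Transactivation of exogenous RARg-Gal4 fusion measured as reporter transcript induction after 24 h in transfected HepG2 cells. RNA reverse-transcribed, amplified, fluorescently labeled and resolved by capillary electrophoresis; increase relative to DMSO.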

[17] = target: Peroxisome proliferator-activated receptor gamma (Homo sapiens) (UniProt P37231); experiment: ATG_PPARg_TRANS: Attagene TRANS-FACTORIAL HepG2 Assay for human Peroxisome Proliferator-activated Receptor-gamma (PPARg) (AID 2283007; active = hit-call score of the fitted dose curve at least 0.9, where 1 is the maximum)
Sequence of Peroxisome proliferator-activated receptor gamma (Homo sapiens) (P37231 whole entry, looked up, the tested form may be a part): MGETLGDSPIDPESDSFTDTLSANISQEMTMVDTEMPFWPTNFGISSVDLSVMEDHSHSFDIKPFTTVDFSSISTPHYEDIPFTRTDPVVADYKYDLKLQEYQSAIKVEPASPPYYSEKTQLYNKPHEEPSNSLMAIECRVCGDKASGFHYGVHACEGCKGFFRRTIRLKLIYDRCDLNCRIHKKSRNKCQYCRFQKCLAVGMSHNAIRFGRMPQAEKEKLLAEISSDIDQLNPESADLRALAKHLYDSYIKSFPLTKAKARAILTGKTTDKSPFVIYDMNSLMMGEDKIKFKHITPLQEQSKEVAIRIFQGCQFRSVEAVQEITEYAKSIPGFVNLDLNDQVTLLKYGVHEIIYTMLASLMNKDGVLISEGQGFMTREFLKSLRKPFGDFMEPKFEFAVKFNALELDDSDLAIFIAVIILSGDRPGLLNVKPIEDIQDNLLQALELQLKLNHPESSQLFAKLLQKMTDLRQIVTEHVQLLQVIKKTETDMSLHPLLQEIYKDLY
Procedure, shortened: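 Gain-of-signal endpoint relative to DMSO, derived from reporter mRNA levels quantified by RT-PCR and capillary electrophoresis. Cells were HepG2 transiently expressing a chimeric NR-Gal4 construct with GAL4-UAS reporters, exposed to chemicals for 24 h.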

[18] = target: human RAR-related Orphan Receptor gamma (RORg), RORC (gene 6097) (UniProt P51449); experiment: ATG_RORg_TRANS: Attagene TRANS-FACTORIAL HepG2 Assay for human RAR-related Orphan Receptor gamma (RORg) (AID 2283011; active = hit-call score of the fitted dose curve at least 0.9, where 1 is the maximum)
Sequence of human RAR-related Orphan Receptor gamma (RORg), RORC (gene 6097) (P51449 whole entry, looked up, the tested form may be a part): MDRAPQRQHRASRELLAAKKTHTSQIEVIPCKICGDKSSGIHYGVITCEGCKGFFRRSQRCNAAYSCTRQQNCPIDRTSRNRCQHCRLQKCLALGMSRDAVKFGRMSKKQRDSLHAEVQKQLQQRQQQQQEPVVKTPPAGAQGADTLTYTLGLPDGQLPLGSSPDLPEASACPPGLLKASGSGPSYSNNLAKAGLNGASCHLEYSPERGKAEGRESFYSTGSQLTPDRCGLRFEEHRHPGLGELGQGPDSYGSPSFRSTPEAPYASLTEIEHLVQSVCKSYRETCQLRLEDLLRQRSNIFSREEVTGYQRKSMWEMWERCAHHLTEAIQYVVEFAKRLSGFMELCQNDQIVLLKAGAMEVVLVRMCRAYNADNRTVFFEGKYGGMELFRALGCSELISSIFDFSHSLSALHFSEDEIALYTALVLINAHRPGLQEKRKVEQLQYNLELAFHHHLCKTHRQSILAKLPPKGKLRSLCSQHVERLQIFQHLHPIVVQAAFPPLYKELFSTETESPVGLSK
Procedure, shortened: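 First, HepG2 liver cells were transfected with GAL4-UAS-driven reporter constructs and the RORg-Gal4 fusion. Next, they were treated with chemical for 24 h. Finally, reporter mRNA was quantified by RT-PCR and capillary electrophoresis, with upward activity fitted against DMSO.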

Measured: AC50

CC(=O)OCC(COC(C)=O)OC(C)=O
not listed: [12] | [13] | [14] | [15] | [16] | [17] | [18]
inactive: all other assays above

C/C=C/c1ccc(OC)cc1
not listed: [14] | [15] | [16] | [17] | [18]
inactive: all other assays above

CC(C)(O)c1ccc(CNC(=O)c2cccnc2Oc2ccc(F)cc2)cc1
active: [3] 40.7 µM | [13] 2.33 µM
not listed: [2] | [17] | [18]
inactive: all other assays above

CC(=O)OC1CC(C)OC(C)O1 (stereo unspecified)
active: [3] 68.9 µM
not listed: [12] | [13] | [14] | [16]
inactive: all other assays above

CCc1nc(N)nc(N)c1-c1ccc(Cl)cc1
active: [3] 2.15 µM | [4] 138 µM | [14] 30.3 µM
not listed: [2] | [15] | [16] | [18]
inactive: all other assays above

CCCCCCCCCC[N+](C)(C)[O-]
not listed: [2] | [12] | [15] | [16] | [18]
inactive: all other assays above

COc1ccc(C(=O)Nc2nc3ccccc3c(NCc3ccccc3)c2C#N)cc1
active: [3] 0.952 µM | [4] 7.37 µM | [11] 9.43 µM | [17] 1.45 µM | [13] 0.585 µM
not listed: [2] | [15] | [16]
inactive: all other assays above

COC(=O)[C@H]1[C@H]2C[C@@H]3c4[nH]c5cc(OC)ccc5c4CCN3C[C@H]2C[C@@H](OC(=O)c2cc(OC)c(OC)c(OC)c2)[C@@H]1OC
active: [3] 45.5 µM | [14] 22.9 µM | [5] 10.4 µM | [6] 23.2 µM | [7] 11.4 µM | [8] 25.7 µM | [11] 16.9 µM
inactive: [1] | [4] | [12] | [9] | [10] | [17]

CC(C)NCC(O)c1ccc(O)c(O)c1 (stereo unspecified)
not listed: [2] | [12] | [13] | [14] | [15] | [16] | [17]
inactive: all other assays above

CC(=O)CC(c1ccccc1)c1c(O)c2ccccc2oc1=O (stereo unspecified)
inactive: [1] | [3] | [4] | [5] | [6] | [7] | [8] | [12] | [10] | [11] | [13] | [18]
active: [3] 27 µM

CCCC(=O)O
not listed: [9] | [12] | [14] | [15] | [17]
inactive: all other assays above

O=C1O[C@H]([C@H](O)CO)C(O)=C1O
not listed: [2] | [9] | [12] | [13] | [15] | [16] | [17]
inactive: all other assays above
